# Results filed as inconclusive are left out. A call without a number means that no potency is given here. Active and inactive are the calls of the source. The call rests on the fitted dose curve; in most records, active means well fitted curve in the direction sought with a large enough effect in the repeat runs; inconclusive means weak or mixed curves; inactive means no such curve, though single readings can be large; an effect the other way counts as inactive or inconclusive.
# How the values were obtained:
# [1] = qHTS assay to identify small molecule antagonists of the retinoid acid receptor (RAR) signaling pathway - cell viability counter screen (AID 1159551); conditions: C3RL4 cells viability, ATP luminescence (CellTiter-Glo), 6 h; series mostly up to 92.4 µM; further: nearly all actives have a fitted effect of over 35% in size
# Procedure, shortened: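 C3RL4 cells were seeded overnight at 37 C, then treated with compounds plus 1 uM (final) retinol for 6 h at 37 C. Viability was read as ATP by CellTiter-Glo luminescence after 30 min at room temperature.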
# [2] = qHTS assay to identify small molecule agonists of the RXR signaling pathway - cell viability counter screen (AID 1159529); conditions: RXR-alpha-bla HEK293T viability, CellTiter-Glo, 16 h; series mostly up to 76.8 µM; further: nearly all actives have a fitted effect of over 50% in size
# Procedure, shortened: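 Luminescence from CellTiter-Glo (30 min, RT) measured viability in the same wells as the beta-lactamase reporter readout. Cells: GeneBLAzer RXR-alpha HEK 293T, 2% charcoal-stripped FBS. Compound exposure 16 hr, 37 C.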
# [3] = qHTS assay to identify small molecule antagonists of the retinoic acid receptor (RAR) signaling pathway (AID 1159552; further: nearly all actives have a fitted effect of over 50% in size); conditions: C3RL4 RARE luciferase reporter, retinol-stimulated, 6 h; series mostly up to 92.4 µM
# Procedure, shortened: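 Luminescence from a RARE luciferase reporter in C3RL4 cells served as read-out. Cells received compounds together with 1 uM final retinol and incubated 6 hr at 37 C before detection reagent was added for 30 min at room temperature.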
# [4] = qHTS assay to identify small molecule agonists of the retinoic acid receptor (RAR) signaling pathway (AID 1159553); conditions: C3RL4 RARE luciferase reporter, agonist, 6 h; series mostly up to 73.3 µM
# Procedure, shortened: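 C3RL4 cells carrying a RARE luciferase reporter were plated overnight at 37 C, then exposed to compounds in DMSO for 6 hr at 37 C and 5% CO2. Luminescence was read 30 min after luciferase reagent addition at room temperature.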
compound,measurement,setting,value
CC(C)(O)C(=O)c1ccc(OCCO)cc1,outcome,[1],inactive
NC(=O)c1ncn([C@@H]2O[C@H](CO)[C@@H](O)[C@H]2O)c1N,Potency,[2],inactive
same,Potency,[3],inactive
same,Potency,[4],inactive
OCC(CO)(CO)COCC(CO)(CO)CO,outcome,[1],inactive
CC(C)[C@H](N)C(=O)OCCOCn1cnc2c(=O)[nH]c(N)nc21,outcome,[1],inactive
CCCCN(CCO)CCO,outcome,[1],inactive
CC(C)[N+](C)(C)CC(O)COc1cccc2ccccc12 (configuration not stated),outcome,[1],inactive
O=[N+]([O-])c1ccc(CCO)cc1,outcome,[1],inactive
CCCCCOC(=O)Nc1nc(=O)n([C@@H]2O[C@H](C)[C@@H](O)[C@H]2O)cc1F,outcome,[1],inactive
Nc1cc(C(Cl)=C(Cl)Cl)c(S(N)(=O)=O)cc1S(N)(=O)=O,outcome,[1],inactive
C=CCOCC(O)CS(=O)(=O)O (configuration not stated),outcome,[1],inactive

# Reference: PubChem BioAssay (Tox21)
